Read-out in assay [1]: Macrophage colony-stimulating factor (MCSF), CSF1 (gene 1435)
Nature of the assay: BSK_hDFCGF_MCSF: BioMAP Diversity Plus: hDFCGF Assay for Macrophage colony-stimulating factor (MCSF) Biomarker Activity (AID 2283060). The conditions noted are these: primary human foreskin fibroblasts; actives raise or lower the signal. Put shortly: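 fibroblasts (human foreskin, primary), 24 h post-dose; M-CSF by ELISA; bidirectional fit, DMSO = baseline.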

Assay [2] in a line: BSK_hDFCGF_SRB: Viability Assessment in the BioMAP Diversity Plus: hDFCGF Assay (AID 2283061).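 Also: cells exposed to compound for 24 h before the read.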 To be noted: primary human foreskin fibroblasts. Put shortly: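 SRB-based viability read on primary human skin fibroblasts at 24 h: TCA fixation, 0.1% dye, 560 nm. Gain or loss of signal is fitted against the DMSO negative control.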
Read-out in assay [3]: TIMP metallopeptidase inhibitor 1 (TIMP1), TIMP1 (gene 7076)
The assay can be described thus: BSK_hDFCGF_TIMP1: BioMAP Diversity Plus: hDFCGF Assay for TIMP metallopeptidase inhibitor 1 (TIMP1) Biomarker Activity (AID 2283062). The conditions noted are these: primary human foreskin fibroblasts; actives raise or lower the signal. The method in brief: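 Bidirectional curve fitting against DMSO baseline yielded this endpoint, based on ELISA detection of TIMP-1 in primary human foreskin fibroblasts exposed to compound for 24 h.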

Read-out in assay [4]: Monokine induced gamma interferon (MIG), CXCL9 (gene 4283)
Nature of the assay: BSK_hDFCGF_MIG: BioMAP Diversity Plus: hDFCGF Assay for Monokine induced gamma interferon (MIG) Biomarker Activity (AID 2283063). To be noted: primary human foreskin fibroblasts; actives raise or lower the signal. The method in brief: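 Endpoint derived by bidirectional fitting relative to DMSO; MIG quantified via ELISA in primary human foreskin fibroblasts harvested 24 h after dosing.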

Read-out in assay [5]: Matrix Metallopeptidase 1 (MMP1), MMP1 (gene 4312)
Nature of the assay: BSK_hDFCGF_MMP1: BioMAP Diversity Plus: hDFCGF Assay for Matrix Metallopeptidase 1 (MMP1) Biomarker Activity (AID 2283064). To be noted: primary human foreskin fibroblasts; actives raise or lower the signal. Put shortly: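 MMP1 levels quantified by ELISA 24 h after dosing human dermal fibroblast cultures, with parallel SRB total-protein staining for overt cytotoxicity. Data fitted in both directions against DMSO baseline.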

Read-out in assay [6]: Vascular cell adhesion molecule 1 (VCAM1), VCAM1 (gene 7412)
The assay can be described thus: BSK_hDFCGF_VCAM1: BioMAP Diversity Plus: hDFCGF Assay for Vascular cell adhesion molecule 1 (VCAM1) Biomarker Activity (AID 2283065).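 As to AC50: VCAM-1 protein level quantified by ELISA after 24 h chemical exposure.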 The conditions noted are these: primary human foreskin fibroblasts; actives raise or lower the signal. The method in brief:
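Measured after 24 h chemical treatment of primary human skin fibroblasts, VCAM-1 was detected by ELISA and concentration-response analysed in both directions versus DMSO vehicle.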

Read-out in assay [7]: Plasminogen activator inhibitor-1 (PAI1), SERPINE1 (gene 5054)
The assay can be described thus: BSK_hDFCGF_PAI1: BioMAP Diversity Plus: hDFCGF Assay for Plasminogen activator inhibitor-1 (PAI1) Biomarker Activity (AID 2283066). To be noted: primary human foreskin fibroblasts; actives raise or lower the signal. The method in brief: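 PAI-1 levels in human dermal foreskin fibroblasts were quantified by ELISA 24 h after dosing, with gain or loss analysed against DMSO. Overt cytotoxicity was checked by sulforhodamine B total-protein staining in parallel cultures.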

Read-out in assay [8]: Interferon-gamma inducible Protein 10 (IP10), CXCL10 (gene 3627)
Nature of the assay: BSK_KF3CT_IP10: BioMAP Diversity Plus: KF3CT Assay for Interferon-gamma inducible Protein 10 (IP10) Biomarker Activity (AID 2283068). To be noted: primary human keratinocytes with fibroblasts; actives raise or lower the signal. Put shortly:
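ELISA read-out of IP-10 after 24 h chemical dosing of human skin primary co-culture (keratinocytes, foreskin fibroblasts). Gain or loss of signal relative to DMSO, bidirectional curve fit.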

Assay [9] in a line: BSK_KF3CT_SRB: Viability Assessment in the BioMAP Diversity Plus: KF3CT Assay (AID 2283069).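 Also: read 24 h after compound addition.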 To be noted: primary human keratinocytes with fibroblasts. The method in brief:
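Cytotoxicity was gauged by SRB staining (0.1% SRB, 10% TCA fixation, 560 nm) of parallel cultures at 24 h. The cells were primary human skin keratinocytes co-cultured with fibroblasts, and activity was fitted in both directions against DMSO.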

Read-out in assay [10]: Interleukin-1 alpha (IL1a), IL1A (gene 3552)
Nature of the assay: BSK_KF3CT_IL1a: BioMAP Diversity Plus: KF3CT Assay for Interleukin-1 alpha (IL1a) Biomarker Activity (AID 2283070). To be noted: primary human keratinocytes with fibroblasts; actives raise or lower the signal. Put shortly: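 IL-1a was detected by ELISA 24 h after chemical treatment of a co-culture of human skin keratinocytes and foreskin fibroblasts. Gain or loss of signal was fitted against the DMSO baseline.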

Read-out in assay [11]: TIMP metallopeptidase inhibitor 2 (TIMP2), TIMP2 (gene 7077)
Nature of the assay: BSK_KF3CT_TIMP2: BioMAP Diversity Plus: KF3CT Assay for TIMP metallopeptidase inhibitor 2 (TIMP2) Biomarker Activity (AID 2283071). To be noted: primary human keratinocytes with fibroblasts; actives raise or lower the signal. The method in brief: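 TIMP-2 measured by ELISA at 24 h in human keratinocyte/fibroblast primary co-cultures exposed to chemicals. Both increases and decreases were fitted against DMSO. Parallel cultures were stained with SRB for total protein as an overt-cytotoxicity check.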

Read-out in assay [12]: C-C motif chemokine 2 (Homo sapiens) (UniProt P13500)
The assay can be described thus: BSK_KF3CT_MCP1: BioMAP Diversity Plus: KF3CT Assay for Monocyte Chemoattractant Protein 1 (MCP1/CCL2) Biomarker Activity (AID 2283073). The conditions noted are these: primary human keratinocytes with fibroblasts; actives raise or lower the signal. The method in brief: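 Biomarker MCP-1 is measured by ELISA in primary human keratinocytes co-cultured with foreskin fibroblasts, 24 h after chemical treatment; DMSO serves as the negative control and activity baseline.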

Read-out in assay [13]: Matrix Metallopeptidase 9 (MMP9), MMP9 (gene 4318)
The assay can be described thus: BSK_KF3CT_MMP9: BioMAP Diversity Plus: KF3CT Assay for Matrix Metallopeptidase 9 (MMP9) Biomarker Activity (AID 2283074).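 As to AC50: MMP9 protein level quantified by ELISA in the co-culture.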 The conditions noted are these: primary human keratinocytes with fibroblasts; actives raise or lower the signal. The method in brief:
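MMP-9 quantified by ELISA after 24 h chemical treatment of primary human skin keratinocyte/fibroblast co-cultures; gain or loss fitted against DMSO, with parallel SRB staining (0.1% SRB, 560 nm) for overt cytotoxicity.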

Read-out in assay [14]: urokinase plasminogen activator (uPA), PLAU (gene 5328)
Nature of the assay: BSK_KF3CT_uPA: BioMAP Diversity Plus: KF3CT Assay for urokinase plasminogen activator (uPA) Biomarker Activity (AID 2283075). To be noted: primary human keratinocytes with fibroblasts; actives raise or lower the signal. Put shortly:
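ELISA read-out of uPA 24 h after dosing human skin keratinocytes co-cultured with foreskin fibroblasts. Signal change fitted both ways relative to DMSO; sulforhodamine B on parallel cultures marks overt cytotoxicity.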

Read-out in another assay: CD40, CD40 (gene 958)
The assay can be described thus: BSK_LPS_CD40: BioMAP Diversity Plus: LPS Assay for CD40 Biomarker Activity (AID 2283076). To be noted: primary human HUVEC with PBMC; actives raise or lower the signal. The method in brief:
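Using a multiplexed primary human co-culture (umbilical vein endothelium plus PBMC), CD40 was read by ELISA 24 h after dosing, with cytotoxicity tracked by sulforhodamine B staining of parallel cultures and activity fitted bidirectionally versus DMSO.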

Read-out in assay [15]: E-selectin (Homo sapiens) (UniProt P16581)
Nature of the assay: BSK_LPS_Eselectin: BioMAP Diversity Plus: LPS Assay for Eselectin Biomarker Activity (AID 2283077). The conditions noted are these: primary human HUVEC with PBMC; actives raise or lower the signal. Put shortly: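 Dose chemical onto LPS-driven HUVEC/PBMC co-culture; after 24 h, run ELISA for E-selectin; fit up- and down-going responses relative to DMSO control.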

Read-out in assay [16]: Interleukin-8 (IL8), CXCL8 (gene 3576)
The assay can be described thus: BSK_LPS_IL8: BioMAP Diversity Plus: LPS Assay for Interleukin-8 (IL8) Biomarker Activity (AID 2283078). The conditions noted are these: primary human HUVEC with PBMC; actives raise or lower the signal. Put shortly:
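In this LPS system, chemical-treated human umbilical vein endothelium/PBMC co-cultures were harvested at 24 h for IL-8 ELISA.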

The nature of assay [17]: BSK_LPS_SRB: Viability Assessment in the BioMAP Diversity Plus: LPS Assay (AID 2283079).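 Also: total protein by sulforhodamine B absorbance as a cytotoxicity measure; measured one day after compound addition; fitted in both directions against DMSO so loss or gain of signal counts.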 To be noted: primary human HUVEC with PBMC. Put shortly: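 Cytotoxicity endpoint in human endothelial–PBMC co-culture: 24 h exposure, then SRB (0.1%) staining, 560 nm read.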
Read-out in assay [18]: Intercellular Adhesion Molecule 1 (ICAM1), ICAM1 (gene 3383)
Nature of the assay: BSK_KF3CT_ICAM1: BioMAP Diversity Plus: KF3CT Assay for Intercellular Adhesion Molecule 1 (ICAM1) Biomarker Activity (AID 2283067). To be noted: primary human keratinocytes with fibroblasts; actives raise or lower the signal. Put shortly: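 Bidirectional curve fitting against a DMSO baseline was applied to ICAM-1 ELISA signal from primary human skin co-cultures harvested 24 h after treatment, with SRB staining of parallel wells for overt cytotoxicity.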

The structures appear in SMILES notation. “And” between values parts separate entries of the source, which are not always exact repeats. Identical values can stand only once. Some structures have more than one record in an assay (separate samples or runs), and their calls can disagree. The source made the active and inactive calls. The calls were made as follows: active = hit-call score of the fitted dose curve at least 0.9, where 1 is the maximum; inactive = score below 0.9.

Chain of E-selectin (Homo sapiens) (P16581 whole entry, looked up): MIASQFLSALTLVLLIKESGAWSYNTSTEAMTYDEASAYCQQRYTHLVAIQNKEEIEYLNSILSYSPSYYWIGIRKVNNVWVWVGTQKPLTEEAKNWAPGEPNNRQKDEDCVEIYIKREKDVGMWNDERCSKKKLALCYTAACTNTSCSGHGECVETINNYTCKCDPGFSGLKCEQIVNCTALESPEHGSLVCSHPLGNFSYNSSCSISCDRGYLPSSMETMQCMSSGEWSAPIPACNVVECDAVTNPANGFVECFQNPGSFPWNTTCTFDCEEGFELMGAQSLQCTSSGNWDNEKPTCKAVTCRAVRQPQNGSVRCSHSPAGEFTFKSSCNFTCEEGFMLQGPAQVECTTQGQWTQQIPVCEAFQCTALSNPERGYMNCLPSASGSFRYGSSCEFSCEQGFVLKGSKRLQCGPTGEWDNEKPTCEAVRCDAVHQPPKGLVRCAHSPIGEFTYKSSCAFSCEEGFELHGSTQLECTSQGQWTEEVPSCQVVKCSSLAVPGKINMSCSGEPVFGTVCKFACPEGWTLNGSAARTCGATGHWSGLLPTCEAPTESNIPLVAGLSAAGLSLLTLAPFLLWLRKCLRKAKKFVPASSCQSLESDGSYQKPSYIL

In the case of `FC(F)(F)C(F)(F)C(F)(F)C(F)(F)C(F)(F)C(F)(F)C(F)(F)Br`, the result in assay [1], in assay [2], in assay [3], in assay [4], in assay [5] and in [6] was inactive. The outcome in [7], in [8], in assay [9], in assay [10], in assay [11] and in assay [12] was inactive. Besides, the outcome is “inactive” in assay [13]; “inactive” in assay [14]; “inactive” with CD40, CD40 (gene 958); “inactive” in assay [15]; “inactive” in assay [16]; “inactive” in assay [17].

Take `O=C(O)C(F)(F)C(F)(F)C(F)(F)C(F)(F)C(F)(F)C(F)(F)C(F)(F)C(F)(F)C(F)(F)C(F)F`: the AC50 in assay [1] was 11 µM (active); in assay [2] it was 54 µM (active) and 7.25 µM (active); in assay [4], 9.87 µM (active) and 5.95 µM (active); in [6], 15.3 µM (active) and 5.95 µM (active); in [7], 45.6 µM (active) and 46 µM (active); in [8], 27.6 µM (active) and 23.7 µM (active). Also, the concentration at half-maximal activity (AC50) in [9] was 52.4 µM (active) and 49.3 µM (active); in assay [10], 48.7 µM (active) and 46.1 µM (active); in assay [11] it was 42.2 µM (active); in assay [12], 30 µM (active) and 11.4 µM (active); in assay [13], 16.2 µM (active) and 12.5 µM (active); with CD40, CD40 (gene 958), 24.9 µM (active) and 41.6 µM (active). Also, the AC50 was 58.3 µM (active) in assay [15]; 55 µM (active) in assay [16]; 46.9 µM (active) and 55 µM (active) in assay [17]. Further, the result in [1], in assay [3], in assay [5], in [11], in assay [15] and in [16] was inactive.

As to `FC(F)(F)C(F)(F)C(F)(F)C(F)(F)C(F)(F)CCI`, the AC50 in assay [1] is 23.4 µM (active); in assay [5], 8.91 µM (active); in [6], 38.6 µM (active) and 32.6 µM (active). The result in assay [1], in assay [2], in assay [3], in assay [5], in assay [7] and in [18] was inactive. Besides, the result in assay [8], in assay [9], in assay [10], in [11], in [12] and in assay [13] was inactive. In addition, the outcome in assay [14] is “inactive”; in the assay with CD40, CD40 (gene 958), “inactive”; in assay [15], “inactive”; in assay [16], “inactive”; in assay [17] it was “inactive”.

Take `COC(=O)CCC(F)(F)C(F)(F)C(F)(F)C(F)(F)F`: the outcome in assay [1], in assay [2], in [3], in assay [4], in assay [5] and in [6] was inactive. In addition, the outcome in assay [7], in assay [18], in assay [8], in assay [9], in assay [10] and in assay [11] was inactive. For the same compound, the outcome in assay [12] is “inactive”; in assay [13] it was “inactive”; with CD40, CD40 (gene 958) it was “inactive”; in assay [15], “inactive”; in assay [16] it was “inactive”; in assay [17] it was “inactive”. In addition, the AC50 in assay [2] was 30 µM (active).

For the origin of these results see PubChem BioAssay (EPA / NIEHS).
